# Measured values from PubChem BioAssay.
# Unmarked numbers belong to inactive results. For some assays here: Entries with a potency or affinity are not part of this list. Calls of active or inactive are those of the source. Unless noted, the rule behind the calls is not given here.
# Legend:
# [1] = antimalarial activity against Dd2 strain (AID 2302;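 active = growth inhibition above 50% at the single 2 µM test dose, taken to imply half-maximal potency below 2 µM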;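 note: 0% = DMSO untreated growth and 100% = chloroquine plus artemisinin killed control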); conditions: P. falciparum Dd2 in RBCs, LDH growth readout, 72 h; at 2 µM; hits give high values
# [2] = human hepatoma cell viability loss – ATP luminescence, cytotoxicity control for P. falciparum antimalarial project, primary screen (AID 2303;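 active = inhibition above 50%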;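 note: 0% = DMSO wells and 100% = digitonin-killed cells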); conditions: HepG2 viability, 24-48 h, at 10 µM, hits give high values
# [3] = target: L-lactate dehydrogenase (Plasmodium falciparum (isolate CDC / Honduras)) (UniProt Q27743); assay: PfLDH activity inhibition – cell lysate, 3D7 strain, counter-screen for P. falciparum growth inhibition project (AID 2304);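 note: 0% = vehicle and 100% = reference inhibitor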; conditions: P. falciparum 3D7 crude extract, LDH APAD/NBT absorbance; at 2 µM; hits give high values
# Sequence of L-lactate dehydrogenase (Plasmodium falciparum (isolate CDC / Honduras)) (Q27743 whole entry, looked up): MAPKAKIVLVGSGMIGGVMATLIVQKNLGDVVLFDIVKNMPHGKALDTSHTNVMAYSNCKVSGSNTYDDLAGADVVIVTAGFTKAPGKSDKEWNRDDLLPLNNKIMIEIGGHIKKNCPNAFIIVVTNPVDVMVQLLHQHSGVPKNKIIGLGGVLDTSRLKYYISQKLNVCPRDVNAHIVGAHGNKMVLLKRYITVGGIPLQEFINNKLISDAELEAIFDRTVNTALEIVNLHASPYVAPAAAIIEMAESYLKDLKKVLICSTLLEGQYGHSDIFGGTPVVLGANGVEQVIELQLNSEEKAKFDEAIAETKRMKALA
# [4] = inhibition of 3D7 malaria parasite growth – strain 3D7 (AID 2306);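 note: 0% = DMSO wells and 100% = chloroquine plus artemisinin control wells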; conditions: P. falciparum 3D7 erythrocytic growth, LDH absorbance, 72 h; at 2 µM; hits give high values
# [5] = target: Calcium-dependent protein kinase 1 (Plasmodium falciparum (isolate 3D7)) (UniProt P62344); assay: PfCDPK1 kinase inhibitors, biochemical, TCAMS library (AID 1159585; cut-off not given, nearly all actives have IC50 up to about 0.98 µM;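 note: inhibitors leave more ATP so luminescence rises with inhibition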); conditions: recombinant PfCDPK1, Kinase-Glo ATP depletion luminescence
# Sequence of Calcium-dependent protein kinase 1 (Plasmodium falciparum (isolate 3D7)) (P62344 whole entry, looked up): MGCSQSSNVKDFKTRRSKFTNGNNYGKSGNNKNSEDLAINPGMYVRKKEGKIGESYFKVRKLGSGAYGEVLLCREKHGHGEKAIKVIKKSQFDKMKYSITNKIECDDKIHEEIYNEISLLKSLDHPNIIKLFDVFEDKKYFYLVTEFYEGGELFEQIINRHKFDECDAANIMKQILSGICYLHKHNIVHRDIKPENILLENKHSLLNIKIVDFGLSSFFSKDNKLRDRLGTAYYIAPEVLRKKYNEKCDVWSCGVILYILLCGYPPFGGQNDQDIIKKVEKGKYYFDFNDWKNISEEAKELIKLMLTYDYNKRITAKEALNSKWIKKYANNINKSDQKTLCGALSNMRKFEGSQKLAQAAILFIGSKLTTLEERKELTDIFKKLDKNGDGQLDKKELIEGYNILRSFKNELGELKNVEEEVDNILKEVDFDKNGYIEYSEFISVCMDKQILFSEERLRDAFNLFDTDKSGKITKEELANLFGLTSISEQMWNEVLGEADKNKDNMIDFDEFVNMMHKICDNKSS
# [6] = target: Plasmodium falciparum protein kinase 6 (PK6, PF3D7_1337100) (UniProt Q8IDW1); assay: PfPK6 kinase inhibitors, biochemical, TCAMS library (AID 1159586); conditions: recombinant PfPK6, Kinase-Glo ATP depletion luminescence
# Sequence of Plasmodium falciparum protein kinase 6 (PK6, PF3D7_1337100) (Q8IDW1 1-305): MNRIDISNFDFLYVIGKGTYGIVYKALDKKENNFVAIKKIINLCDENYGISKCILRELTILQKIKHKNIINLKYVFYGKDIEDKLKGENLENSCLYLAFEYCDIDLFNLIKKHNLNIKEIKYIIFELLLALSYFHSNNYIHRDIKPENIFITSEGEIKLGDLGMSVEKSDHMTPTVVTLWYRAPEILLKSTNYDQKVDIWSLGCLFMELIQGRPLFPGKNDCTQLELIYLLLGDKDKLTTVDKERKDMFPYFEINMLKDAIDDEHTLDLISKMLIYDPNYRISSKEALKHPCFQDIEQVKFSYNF
# [7] = target: Protein kinase 7 (PK7), Plasmodium falciparum 3D7 (PF3D7_0213400) (UniProt Q7YTF7); assay: inhibition of Plasmodium PK7 catalytic activity – biochemical, TCAMS antimalarial set, Kinase-Glo luminescence (AID 1159587); conditions: recombinant PfPK7, Kinase-Glo ATP depletion luminescence
# Sequence of Protein kinase 7 (PK7), Plasmodium falciparum 3D7 (PF3D7_0213400) (Q7YTF7 1-343): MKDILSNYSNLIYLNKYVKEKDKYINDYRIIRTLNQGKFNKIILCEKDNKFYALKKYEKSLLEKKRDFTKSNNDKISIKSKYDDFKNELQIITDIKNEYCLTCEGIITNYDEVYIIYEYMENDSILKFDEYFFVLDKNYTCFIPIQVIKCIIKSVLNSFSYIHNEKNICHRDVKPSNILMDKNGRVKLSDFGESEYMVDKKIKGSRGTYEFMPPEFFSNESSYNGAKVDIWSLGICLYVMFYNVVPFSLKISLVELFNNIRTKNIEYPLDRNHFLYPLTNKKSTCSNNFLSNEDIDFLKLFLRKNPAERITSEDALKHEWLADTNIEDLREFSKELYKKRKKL
# [8] = target: Calcium-dependent protein kinase 4 (Plasmodium falciparum (isolate 3D7)) (UniProt Q8IBS5); assay: PfCDPK4 kinase inhibitors, biochemical, TCAMS library (AID 1159588; cut-off not given, nearly all actives have IC50 up to about 0.91 µM); conditions: recombinant PfCDPK4, Kinase-Glo ATP depletion luminescence
# Sequence of Calcium-dependent protein kinase 4 (Plasmodium falciparum (isolate 3D7)) (Q8IBS5 whole entry, looked up): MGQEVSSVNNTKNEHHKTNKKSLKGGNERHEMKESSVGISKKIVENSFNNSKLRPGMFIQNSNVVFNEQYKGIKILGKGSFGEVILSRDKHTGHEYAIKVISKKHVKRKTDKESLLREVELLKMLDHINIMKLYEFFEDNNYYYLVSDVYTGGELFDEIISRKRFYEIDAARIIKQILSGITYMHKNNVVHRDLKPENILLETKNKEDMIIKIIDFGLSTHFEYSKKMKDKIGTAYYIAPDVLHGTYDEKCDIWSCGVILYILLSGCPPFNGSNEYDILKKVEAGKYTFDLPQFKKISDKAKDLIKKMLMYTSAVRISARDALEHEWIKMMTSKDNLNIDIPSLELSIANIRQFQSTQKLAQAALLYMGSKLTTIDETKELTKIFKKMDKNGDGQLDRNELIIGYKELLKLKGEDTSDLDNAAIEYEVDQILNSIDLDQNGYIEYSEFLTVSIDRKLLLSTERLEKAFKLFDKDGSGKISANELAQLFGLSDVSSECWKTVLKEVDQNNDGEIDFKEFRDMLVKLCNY
SMILES,growth inhibition [1],inhibition [2],inhibition [3] [%],growth inhibition [4],outcome [5],outcome [6],outcome [7],outcome [8]
COc1ccc(Nc2nccc(-c3ccc4ccnc(NCCCCN)c4c3)n2)cc1,47%,15%,6,95% (active),inactive,inactive,inactive,inactive
N#Cc1cccc(CN2CCCN(c3ccc(NC(=O)c4cccs4)cc3)CC2)c1,95% (active),-2%,-2,96% (active),inactive,inactive,inactive,inactive
CCCc1ccc(Nc2nc(C)cc(N(CC)CCCN3CCCCC3)n2)cc1,95% (active),48%,5,101% (active),inactive,inactive,inactive,inactive
COc1cc2nc(Nc3ccc(C)cc3)nc(Nc3ccc(C)cc3)c2cc1OC,100% (active),99% (active),-1,101% (active),inactive,inactive,inactive,inactive
COc1c(CCNCCCCNCCc2cc(Cl)c3ccccc3c2OC)cc(Cl)c2ccccc12,100% (active),99% (active),-7,99% (active),inactive,inactive,inactive,inactive
O=C(Nc1ccc(-c2cncc(NCCCN3CCCC3)c2)cc1)c1ccccc1,49%,-1%,-2,94% (active),inactive,inactive,inactive,inactive
O=C(Oc1ccc(C2CNCCc3c2cc(OC(=O)c2ccc(O)cc2)c(OC(=O)c2ccc(O)cc2)c3Cl)cc1)c1ccc(O)cc1 (stereo not given),60% (active),-2%,0,90% (active),inactive,inactive,inactive,inactive
COC(=O)c1cc(C(O)CNC(C)CCc2cccc(F)c2)ccc1O (stereo not given),77% (active),38%,-2,94% (active),inactive,inactive,inactive,inactive
Fc1ccc(-c2csc3ncnc(Cl)c23)cc1,95% (active),3%,-1,94% (active),inactive,inactive,inactive,inactive
COc1ccc2nccc([C@@H](O)CN3CCC(NCCOc4cccc(C(F)(F)F)c4)CC3)c2c1,74% (active),16%,3,102% (active),inactive,inactive,inactive,inactive
CN(C)C(CNC(=O)c1cc(-c2ccncc2)c(-c2ccc(NC(=O)Nc3ccccc3)cc2)o1)c1ccccc1 (stereo not given),96% (active),19%,4,101% (active),inactive,inactive,inactive,inactive
CN1CCC(C(=O)N(Cc2ccc(-c3ccc(CNCCc4ccccc4)cn3)cc2)C2Cc3ccccc3C2)CC1,97% (active),65% (active),-2,88% (active),inactive,inactive,inactive,inactive
Cc1ccc(CNC(=O)[C@H](CCCN)Nc2nc(NCC3CCCCC3)ncc2C)cc1,5%,1%,3,92% (active),inactive,inactive,inactive,inactive
O=C(C=Cc1ccc(Cl)c(Cl)c1)NCCCCCN1CCCC(CCCNC(=O)c2ccc3c(c2)OCO3)C1 (stereo not given),4%,30%,3,95% (active),inactive,inactive,inactive,inactive
Cc1nc(N=C(N)N)nc2cc3c(cc12)CCC3,58% (active),17%,5,90% (active),inactive,inactive,inactive,inactive
CC(C)N1CCC(N(Cc2ccc(-c3ccc(C(F)(F)F)cc3)cc2)C(=O)Cn2c(SCc3cccc(F)c3F)cc(=O)c3ccccc32)CC1,77% (active),52% (active),1,100% (active),inactive,inactive,inactive,inactive
N#Cc1ccc(-c2nc(CO)c(C(=O)NCCCCN3CCC(c4ccc5c(c4OCC(N)=O)CCCC5)CC3)s2)cc1,-1%,9%,4,92% (active),inactive,inactive,inactive,inactive
CC[C@H]1CN(C/C=C/c2ccc(OC)cc2)CC[C@H]1CCCc1ccnc2ccc(O)cc12,72% (active),24%,1,99% (active),inactive,inactive,inactive,inactive
O=C(Cc1ccsc1)NCC(c1ccccc1Cl)c1c[nH]c2ccccc12 (stereo not given),71% (active),0%,-1,86% (active),inactive,inactive,inactive,inactive
CCN1CCC(N(Cc2ccc(-c3ccc(C(F)(F)F)cc3)cc2)C(=O)Cn2nc(C)c(=O)cc2SCc2ccc(F)cc2)CC1,94% (active),77% (active),-1,94% (active),inactive,inactive,inactive,inactive

SMILES,growth inhibition [1],inhibition [2],inhibition [3] [%],growth inhibition [4],outcome [5],outcome [6],outcome [7],outcome [8]
CCOc1ccc2nc(C)cc(NN=Cc3ccccc3F)c2c1,99% (active),0%,-3,101% (active),inactive,inactive,inactive,inactive
COCCCn1c(=N)c(C(=O)NCCc2ccc(OC)cc2)cc2c(=O)n3cccc(C)c3nc21,33%,18%,-1,95% (active),inactive,inactive,inactive,inactive
CC(=O)c1sc(NC(=O)Nc2ccc(C)cc2C)nc1C,68% (active),5%,0,96% (active),inactive,inactive,inactive,inactive
COc1ccccc1C1CCN(C2CCC(NC(=O)/C=C/c3ccc(C(F)(F)F)cc3)CC2)CC1 (stereo not given),7%,57% (active),4,88% (active),inactive,inactive,inactive,inactive
Cc1cccc(CNc2nccc3[nH]c4ccccc4c23)c1,51% (active),14%,0,92% (active),inactive,inactive,inactive,inactive
CCNc1cc(C(=O)N[C@@H](Cc2ccccc2)[C@H](O)CNC2(C(C)C)CCC2)cc(N2CCCCS2(=O)=O)c1,85% (active),-3%,-2,99% (active),inactive,inactive,inactive,inactive
CN1CCCC(CN2CCN(Cc3ccc(-c4cccc(-c5nc6ccc(F)cc6[nH]5)c4)cc3)CC2)C1 (stereo not given),99% (active),92% (active),-2,100% (active),inactive,inactive,inactive,inactive
CC(C)n1ncc2c(C(=O)N3CCCC4CCCCC43)cc(C3CC3)nc21 (stereo not given),92% (active),7%,2,99% (active),inactive,inactive,inactive,inactive
N#Cc1cccc(C(=O)NC2CCN(c3ccnc(Nc4ccc(F)cc4)n3)C2)c1 (stereo not given),91% (active),4%,-8,98% (active),inactive,inactive,inactive,inactive
CC(C)(C)c1nn(-c2ccccc2)c2[nH]c(=O)c(CNCCc3ccccc3)cc12,90% (active),-7%,0,94% (active),inactive,inactive,inactive,inactive
O=c1cc(NCCCNCc2ccc(C(F)(F)F)cc2F)[nH]c2ccccc12,48%,1%,8,93% (active),inactive,inactive,inactive,inactive
CC(C)CCNC(=O)C1Cc2c([nH]c3ccc(Br)cc23)C2(CCN(CCc3ccccc3)CC2)N1 (stereo not given),61% (active),25%,2,101% (active),inactive,inactive,inactive,inactive
CC(C)N1CCC(N(Cc2ccc(-c3ccc(C(F)(F)F)cc3)cc2)C(=O)Cn2c(SCc3cccc(F)c3F)nc(=O)c3ccccc32)CC1,75% (active),74% (active),-4,91% (active),inactive,inactive,inactive,inactive
OC1CCCN(Cc2cccc(-c3ccc(-c4nc5ccccc5[nH]4)cc3)c2)C1 (stereo not given),16%,25%,-2,85% (active),inactive,inactive,inactive,inactive
CCCNCc1ccc(-c2ccc(CN(CCOC)C(=O)CCCOCc3ccccc3)cc2)nc1,13%,-2%,2,93% (active),inactive,inactive,inactive,inactive
Cc1nnsc1C(=O)Nc1ccc(-c2cccc(-c3nc4ccc(F)cc4[nH]3)c2)cc1,27%,44%,2,96% (active),inactive,inactive,inactive,inactive
O=C(Nc1cccc(CN2CCCN(Cc3cccc(Cl)c3)CC2)c1)c1ccc(-c2ccccc2)cc1,14%,44%,1,86% (active),inactive,inactive,inactive,inactive
CCOC(=O)c1cnc2c(OC)cc(OC)c(Cl)c2c1Nc1cccc(C)c1C,99% (active),5%,0,102% (active),inactive,inactive,inactive,inactive
O=C(C=Cc1ccc(Cl)c(Cl)c1)NCCCCCN1CCC(CCCNS(=O)(=O)c2cccc(C(F)(F)F)c2)CC1,59% (active),99% (active),3,100% (active),inactive,inactive,inactive,inactive
CC(C)(CNC(=O)C1CCN(CC2CCCCC2)CC1)c1nc(-c2ccc(Cl)c(O)c2)c(-c2ccncc2)[nH]1,31%,-6%,-3,98% (active),inactive,inactive,inactive,inactive
